The source of these data is PubChem BioAssay AID652067 (The Scripps Research Institute Molecular Screening Center, 2013).

Screen size: about 370,000 compounds; about 5,400 (1.5%) were called active. Many of the other results were omitted from the sample, so actives are more common in it than they were. A number with no mark means an inactive call.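 The calls were made as follows: active = activation above the mean of all tested compounds plus 3 SD (cut at about 5.5% in these data); inactive = the rest.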

The assay concerns DAF-12 nuclear receptor (Haemonchus contortus). As to the kind of experiment: H. contortus DAF-12 nuclear receptor activators, primary screen, cell-based, luminescence, HEK293, lit1-tk-luc reporter (AID 652067).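 Also: 100% = response to 3 µM Δ7-dafachronic acid high control.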 As to conditions: HEK293 hcDAF-12 lit1-tk-luc reporter, at 6.8 µM, active compounds read high, 0% DMSO, 100% Δ7-dafachronic acid.
For the compound `COC(=O)CNC(=O)c1ccc2c(c1)S(=O)(=O)c1ccccc1C2=O`, the activation is -0.44%.
Regarding `COC(=O)[C@]12C[C@H](CC(=O)NCCC(C)C)C(=O)N(CCc3ccc(OC)c(OC)c3)C1=C[C@H](C(C)(C)C)O[C@@H]2C`, the activation is -0.99%.
The figure for `CC12CCC(C(=O)N3CCN(c4ncccn4)CC3)(c3nc4ccccc4nc31)C2(C)C` (centres undefined) is -0.6%; for `N#CC(=C1SC=CS1)c1nc(-c2ccccc2)cs1` it is 5.72% (active).
In the case of `COc1ccc(-c2ccc3c(n2)CCCN3S(=O)(=O)c2ccc(C)cc2)cc1` it was -0.08%; in that of `COc1ccccc1C(=O)CSc1nnc(-c2ccccn2)n1-c1ccccc1`, -3.35%.
The figure for `CC(OC(=O)Cc1ccc(F)cc1)C(=O)N1CCc2ccccc21` (centres undefined) is -0.21%; for `FC(F)(F)c1ccccc1Cc1c(-c2ccccc2)nc2c3ccccc3ccn12` it is 5.96% (active).
For `O=C(NC1CCC1)c1ccc(C#Cc2cccc(F)c2)c[n+]1[O-]`, the activation is 1.33%.
In the case of `C=CCN1C(=O)[C@@H](CC(=O)NCC2CCCCC2)[C@]2(C(=O)OC)CCCCC=C12` it was -1.65%; in that of `CCOc1ccc(OCc2ccc(C(=O)Nc3cccc(C)n3)o2)cc1`, -1.6%.
On to `Oc1cccc2ccc(/C=C/c3ccc(Br)s3)nc12`, for which the activation was 10.2% (active).
In the case of `COC(=O)c1cc2c(c3c4cc(F)ccc4n(S(=O)(=O)c4ccccc4)c13)C(=O)N(Cc1ccccc1OC)C2` it was 0.96%; in that of `C[C@@H]1CN([C@@H](C)CO)C(=O)c2cccc(NC(=O)Nc3cccc4ccccc34)c2O[C@H]1CN(C)S(=O)(=O)c1ccccc1F`, -1.14%; in that of `Cc1ccc(-n2c(SCC(=O)Nc3ccc(S(=O)(=O)Nc4nccs4)cc3)nnc2-c2ccncc2)cc1`, -0.82%.
`COc1ccc(C2=CN(Cc3ccccc3)C(c3ccc(OC)cc3)CC2=O)cc1` (centres undefined): the activation was -0.85%.
In the case of `O=C(Nc1ccccc1)N(Cc1cccnc1)Cc1ccco1` it was -0.9%; in that of `Cc1cc(C)cc(NC(=O)C(OC(=O)c2ccc(O)cc2)c2ccccc2)c1` (centres undefined), 2.07%.
The figure for `Nc1ccc2nn(-c3ccc(Cl)cc3)nc2c1` is 12.2% (active); for `O=C(CSc1nnc(COc2ccccc2)n1Cc1ccco1)c1ccc2ccccc2c1` it is -2.67%; for `COC(=O)C1[C@H]2SC(C)(C)C(C(=O)OC)N2C(=O)N1Cc1nc2ccccc2s1` (some centres undefined) it is 0.45%.
In the case of `CC(=O)c1ccc(S(=O)(=O)NCC2CCN(C(=O)C(=O)c3cccs3)CC2)cc1` it was -1.54%; in that of `Cc1ccc(NC(=O)CC2C(=O)N(Cc3ccccc3)C(=S)N2NC(=O)c2cccc(F)c2)c(C)c1` (centres undefined), 0.38%; in that of `COc1cc(/C=C(\C#N)C(=O)Nc2ccc3ccccc3c2)c([N+](=O)[O-])cc1OC`, 5.84% (active).
On to `O=C(Nc1cccc(Cl)c1)OC1CC2CC1[C@H]1CCCCN1[C@H]2Cc1ccccc1` (some centres undefined), for which the activation is -1.09%.
As for `O=C(NC(Cc1c[nH]c2ccccc12)C(=O)O)/C(=C/c1ccco1)NC(=O)c1ccccc1` (centres undefined), the activation was 6.62% (active).
The figure for `COC(=O)c1ccc(NC(=S)Nc2cccc(C)n2)cc1` is 1.84%; for `COc1ccccc1CCNC(=O)C1CCN(c2nc(C)cc(C)n2)CC1` it is -0.5%.
In the case of `COc1ccc(-n2c(SCC(=O)NC3CCCC3)nnc2-c2ccncc2)cc1` it was -2.34%; in that of `CCOC(=O)c1cc2ccccc2n1CC(=O)c1ccccc1`, 1.16%; in that of `Cc1csc(SCC(=O)Nc2sccc2C#N)n1`, 6.55% (active).
The figure for `Cc1cc2c(C)nc(N/N=C/c3ccccc3)nc2o1` is -0.61%.
For `CC1CC(C)CN(CCCNC(=O)c2csc3c2CCCCC3)C1` (centres undefined), the activation was 0.75%.
On to `C[C@H](O)[C@@H]1CN2CCc3ccc(-c4ccc5c(c4)OCO5)cc3[C@@H]2C[C@@H]1N(C)C(=O)C1CCCCC1`, for which the activation was -0.66%.
The figure for `NC(=S)NN=Cc1ccc(OC(=O)COc2cc(Cl)c(Cl)cc2Cl)cn1` is -1.62%.
In the case of `Cc1ccccc1Nc1nc(N)nc(CSc2ccccc2)n1` it was 6.93% (active); in that of `O=C(COC(=O)c1ccco1)Nc1ccc(Cl)cn1`, 0.13%.
In the case of `Cc1ccc(Cl)cc1NC(=O)C1CCCN(c2cnccn2)C1` (centres undefined) it was -1.45%; in that of `CCCOc1ccc(NC(=O)CC2C(=O)N(C)C(=S)N2Cc2ccc3c(c2)OCO3)cc1` (centres undefined), -1.25%; in that of `O=C(N1CCOCC1)N(Cc1ccccc1)c1ccccn1`, -1.16%.
Take `O=C(NNC(=O)c1ccccc1O)c1ccccc1O`: the activation was 5.92% (active).
The figure for `CC(C)CSc1nnc(-c2cccnc2)n1Cc1ccccc1` is -1.13%; for `COc1ccc(/C(O)=C2/C(=O)C(=O)N(CC3CCCO3)C2c2ccc(OC)c(OC)c2)cc1` (centres undefined) it is -1.07%; for `Cc1csc(NC(=O)CN2CCCCCC2)n1` it is 0.84%.
As to `CCn1cc(CN2CCN(CC(C)(C)C)C(CCO)C2)c2ccccc21` (centres undefined), the activation is 7.54% (active).
The figure for `Cc1cc(OC(=O)c2ccccc2Cl)ccc1N1C(=O)CCC1=O` is -1.68%; for `COc1ccc(C=C(C#N)C#N)c(CSc2ccccn2)c1` it is -0.83%; for `C[C@@H](CN1C2=NC[C@@H](Cc3ccccc3)N2C[C@H]1Cc1ccc(O)cc1)NC(=O)CCC1CCCCC1` it is -1.42%.
The figure for `Cc1cnc(NC(=O)c2ccccn2)s1` is 5.94% (active).
In the case of `COc1ccc(-c2cc(-c3nnc(SCc4ccc([N+](=O)[O-])cc4)n3N)[nH]n2)cc1` it was -4.71%; in that of `COC(=O)C[C@@H]1CC[C@H]2[C@@H](COc3ccc(NS(=O)(=O)CC(F)(F)F)cc3C(=O)N2C)O1`, -1.05%.
For `CN(C(N)=NC(=O)/C=C/c1ccccc1)C(C#Cc1ccccc1)Cc1ccccc1` (centres undefined), the activation is -0.54%.
In the case of `Cc1c(C)n2c(SCC(=O)NC3CCCC3)nnc2[nH]c1=O` it was -0.71%.
Consider `C=CCC[C@@H](Cc1ccc(F)cc1)C(=O)OC[C@H](Cc1c[nH]c2ccccc12)NC(=O)[C@@H](CC=C)CC(=O)N(CCO)Cc1ccccc1`, for which the activation is -2.25%.
In the case of `CC(=O)c1ccc(NC(=O)c2sc3nc4n(c(=O)c3c2C)CCCCC4)cc1` it was 3.47%; in that of `Nc1ncnc2c1ncn2C1OC(CO)CC1O` (centres undefined), -1.72%.
The figure for `CC(C)(C)NC(=O)C(c1cccnc1)N(C(=O)c1cnco1)c1ccc(C(C)(C)C)cc1` (centres undefined) is -2.31%; for `Clc1ccc(Nc2ccc3ccccc3n2)cc1` it is 17.1% (active).
The figure for `Cc1cccc(NC(=O)c2ccc3ccccc3n2)n1` is 9.6% (active).
